Data taken from the supplement of paper PMC8975748.
Counter-ions that a name gives are not always drawn.

Test system: Saccharomyces cerevisiae BY4741 SeMeCo community
Experiment: z-score of subpopulation abundance vs DMSO median, subpopulation auxotrophic for UM; higher = larger share of this subpopulation than in DMSO controls
Conditions: 10 µM; 24 h; SM minimal medium; subpopulation (auxotrophy): UM
Protocol: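 Fluorescent four-plasmid SeMeCo (self-establishing metabolically cooperating S. cerevisiae BY4741 community; plasmids pH-mRuby2, pL-mWasabi, pU-eCFP, pM-TagRFP657) was grown 24 h in minimal SM medium with each Selleck FDA-approved drug at 10 µM in 384-well plates. Cells were fixed and imaged by high-content confocal microscopy. For each auxotrophic subpopulation (and the prototroph), a z-score gives the deviation from the DMSO vehicle-control population median.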

Compound	z-score of subpopulation abundance
COc1ccc2c(c1)c(CC(=O)O)c(C)n2C(=O)c1ccc(Cl)cc1 [Indomethacin]	1.08
Cc1cnc(NC(=O)C2=C(O)c3ccccc3S(=O)(=O)N2C)s1 [Meloxicam]	-0.26
CC1(C)S[C@@H]2[C@H](NC(=O)C(C(=O)O)c3ccccc3)C(=O)N2[C@H]1C(=O)O (stereo not given in full) [Carbenicillin disodium]	-0.3
Oc1c(I)cc(I)c2cccnc12 [Diiodohydroxyquinoline]	0.65
CC[C@H](C)C(=O)O[C@H]1C[C@H](O)C=C2C=C[C@H](C)[C@H](CC[C@@H](O)C[C@@H](O)CC(=O)O)[C@H]21 [Pravastatin sodium]	0.47
CO/N=C(\C(=O)N[C@@H]1C(=O)N2C(C(=O)O)=CCS[C@H]12)c1csc(N)n1 [Ceftizoxime]	-0.98
CCC1=C(C)CN(C(=O)NCCc2ccc(S(=O)(=O)NC(=O)N[C@H]3CC[C@H](C)CC3)cc2)C1=O [Glimepiride]	0.19
Oc1c(Cl)cc(Cl)c2cccnc12 [Chloroxine]	1.02
O=[N+]([O-])c1ccc(O)c2ncccc12 [Nitroxoline]	4.38
CCCCN1CCCCC1C(=O)Nc1c(C)cccc1C (stereo not given) [Bupivacaine HCl]	0.27
CCCCCCCCCCCCCCCCOP(=O)([O-])OCC[N+](C)(C)C [Miltefosine]	31.2
Oc1c(Cl)cc(Cl)cc1Sc1cc(Cl)cc(Cl)c1O [Bithionol]	-0.68
CCc1c(C)[nH]c2c1C(=O)C(CN1CCOCC1)CC2 (stereo not given) [Molindone hydrochloride]	-0.67
CCCN[C@H]1CCc2nc(N)sc2C1 [Pramipexole dihydrochloride]	0.32
CCCC1CC(C(=O)NC(C(C)Cl)C2OC(SC)C(O)C(O)C2O)N(C)C1 (stereo not given) [Clindamycin alcoholate]	-0.51
C#CCN[C@@H]1CCc2ccccc21 [Rasagiline Mesylate]	-0.05
CN(C)C(=O)COC(=O)Cc1ccc(OC(=O)c2ccc(NC(=N)N)cc2)cc1 [Camostat Mesilate]	-0.43
Fc1ccc([C@@H]2CCNC[C@H]2COc2ccc3c(c2)OCO3)cc1 [Paroxetine HCl]	-0.16
Cc1nnc(SCC2=C(C(=O)O)N3C(=O)[C@@H](NC(=O)Cn4cc(Cl)c(=O)c(Cl)c4)[C@H]3SC2)s1 [Cefazedone]	-0.27
CCN(CC)C(=O)C1(c2ccccc2)CC1CN (stereo not given) [Milnacipran HCl]	0.33

Compound	z-score of subpopulation abundance
CN1CCN(C2=Nc3cc(Cl)ccc3Nc3ccccc32)CC1 [Clozapine]	0.28
O=C(O[C@H]1CN2CCC1CC2)N1CCc2ccccc2[C@@H]1c1ccccc1 [Solifenacin succinate]	1.06
CO[C@H]1C[C@@H]2CC[C@@H](C)[C@@](O)(O2)C(=O)C(=O)N2CCCC[C@H]2C(=O)O[C@H]([C@H](C)C[C@@H]2CC[C@@H](O)[C@H](OC)C2)CC(=O)[C@H](C)/C=C(\C)[C@@H](O)[C@@H](OC)C(=O)[C@H](C)C[C@H](C)/C=C/C=C/C=C/1C [Rapamycin (Sirolimus)]	13.7
Cc1cc(O)c(C(=O)N[C@@H](C(=O)N[C@@H]2C(=O)N3C(C(=O)O)=C(CSc4nnnn4C)CS[C@H]23)c2ccc(O)cc2)cn1 [Cefpiramide sodium]	0.29
C[C@H](Nc1ncnc2nc[nH]c12)c1cc2cccc(Cl)c2c(=O)n1-c1ccccc1 [Duvelisib (IPI-145, INK1197)]	-0.3
CO/N=C(\C(=O)N[C@@H]1C(=O)N2C(C(=O)OC(C)OC(C)=O)=C(COC(N)=O)CS[C@H]12)c1ccco1 (stereo not given in full) [Cefuroxime axetil]	0.26
O=C1c2cccc3c2[C@H](CCC3)CN1[C@@H]1CN2CCC1CC2 [Palonosetron]	0.49
CN(C)CCc1c[nH]c2ccc(Cn3cncn3)cc12 [Rizatriptan Benzoate]	-1.14
COc1ccc2cc([C@H](C)C(=O)O)ccc2c1 [Naproxen Sodium]	-2.49
CCCCN1CCCC[C@H]1C(=O)Nc1c(C)cccc1C [Levobupivacaine HCl]	-0.49
CCC1(C)CC(=O)NC1=O (stereo not given) [Ethosuximide]	-0.4
CCC[C@@H]1C[C@@H](C(=O)N[C@@H]([C@H]2O[C@H](SC)[C@H](O)[C@@H](O)[C@H]2O)[C@@H](C)O)N(C)C1 [Lincomycin HCl]	0.19
Cc1cc(/C=C/c2ccc3cc(N(C)C)ccc3[n+]2C)c(C)n1-c1ccccc1 [pyrvinium]	1.08
O=C(O)c1ccccc1C(=O)Nc1ccc(S(=O)(=O)Nc2nccs2)cc1 [Phthalylsulfathiazole]	1.23
CC[C@H]1OC(=O)[C@H](C)[C@@H](O[C@H]2C[C@@](C)(OC)[C@@H](O)[C@H](C)O2)[C@H](C)[C@@H](O[C@@H]2O[C@H](C)C[C@H](N(C)C)[C@H]2O)[C@](C)(O)C[C@@H](C)CN[C@H](C)[C@@H](O)[C@]1(C)O [Azathramycin]	0.42
C[C@](N)(Cc1ccc(O)c(O)c1)C(=O)O [Methyldopa]	-0.7
O=c1ccc2cc(O)c(O)cc2o1 [Esculetin]	-8.53
Cc1cc(NS(=O)(=O)c2ccc(N)cc2)no1 [Sulfamethoxazole sodium]	1.33
CCCCCCCCCCCC(=O)O [Lauric Acid]	0.3
CN1C(C(=O)Nc2ccccn2)=C(O)c2sc(Cl)cc2S1(=O)=O [Lornoxicam]	0.21
